KB-V1 MDR tox: kills drug-selected multidrug resistant KB-V1 cells | Potency, µM (doses to about 46.1 µM), most hits filed as cytotoxic | AID 1347076 | KB-V1 MDR cells viability, CellTiter-Glo, 72 h | 400,000 compounds, 3.4% hits; further: nearly all actives have a fitted effect of over 60% in size
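KB-V1 MDR subline cells in DMEM (phenol-red free, 10% FBS) exposed to compounds in qHTS concentration series for 72 h at 37 degrees C. Viability read by CellTiter-Glo luminescence; concentration-effect curves fitted after normalization and correction.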
DRD3 agonist: D3 dopamine receptor (human) agonism; max activation, %; D3R DiscoveRx beta-arrestin cells, luminescence, 90 min; 410,000 compounds, 0.58% hits; P35462; in the data active means max activation above about 30%
Target sequence (P35462 whole entry, looked up): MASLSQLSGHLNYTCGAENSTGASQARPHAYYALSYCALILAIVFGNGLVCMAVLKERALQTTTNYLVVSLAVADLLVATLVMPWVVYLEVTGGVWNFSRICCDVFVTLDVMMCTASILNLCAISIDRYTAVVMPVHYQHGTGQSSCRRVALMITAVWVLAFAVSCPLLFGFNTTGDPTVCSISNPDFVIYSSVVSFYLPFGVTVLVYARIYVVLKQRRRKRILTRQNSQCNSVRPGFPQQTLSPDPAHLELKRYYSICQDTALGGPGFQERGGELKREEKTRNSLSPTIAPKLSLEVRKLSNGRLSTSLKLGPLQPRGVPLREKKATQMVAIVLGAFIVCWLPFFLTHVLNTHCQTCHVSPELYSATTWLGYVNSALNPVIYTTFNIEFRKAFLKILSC
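Agonist-mode cell screen: cells plated at 1500/well and incubated overnight at 37 °C, then exposed to library compounds for 90 min at 37 °C. Detection reagent was added for 30–60 min at room temperature, and luminescence was read.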
MCF10A rereplic: inducers of DNA re-replication in MCF 10A breast cells. MCF 10A DNA re-replication, Hoechst nuclear intensity, 48 h. 350,000 compounds, 2.9% hits. AID 624296. Potency, µM (series often up to 46.1 µM), hits mostly activators; further: nearly all actives have a fitted effect of over 50% in size
KB-3-1 cytotox: kills parental KB-3-1 adenocarcinoma cells; KB-3-1 viability, CellTiter-Glo ATP luminescence, 72 h; Potency, µM (titrated, usually from 46.1 µM), usual class: cytotoxic; 400,000 compounds, 1.4% hits; AID 1347075; further: nearly all actives have a fitted effect of over 60% in size
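72 h, 37 °C compound treatment of KB-3-1 parental cells; CellTiter-Glo added, 10 min, luminescence read. Data corrected against DMSO-only plates and normalized before curve fitting.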
SW480 rerep: inducers of DNA re-replication in SW480 colon cancer cells; SW480 DNA re-replication, Hoechst DNA content imaging, 48 h; Potency, µM (top dose mostly 46.1 µM), hits mostly activators; 340,000 compounds, 1.8% hits; AID 624297; further: nearly all actives have a fitted effect of over 55% in size
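Cells (250 per well) received 23 nL compound or DMSO by pin tool and were kept 48 hr at 37 C, 5% CO2. Nuclei were then stained with Hoechst for 40 min and scanned for DNA content.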
D3 antag: D3 dopamine receptor (human) antagonism | max response, negative = inhibition, % | D3R cells, DiscoveRx beta-arrestin luminescence, antagonist mode; hits give low values | P35462 | AID 652054 | 360,000 compounds, 2.5% hits; in the data active means max response below about -50%; inconclusive means no clear call, values can overlap the other calls
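Cells plated overnight at 1500 cells/well, then exposed to library compounds with dopamine controls for 90 minutes at 37 degrees C. DiscoveRx reagent added for 30–60 minutes at room temperature; luminescence read, quantitative HTS format.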
Numbers stand for hits; . = inactive; ? = inconclusive; / = not tested or not shown; [ ] = remark or other dose. In the library only some 8.9% were active in any assay of this set; here they are far more common. Unless noted, the call rests on the fitted dose curve; in most records, active means well fitted curve in the direction sought with a large enough effect; inconclusive means small, poorly fitted or top-dose-only effect, or another doubt; inactive means no such curve, though single readings can be large; an effect the other way counts as inactive or inconclusive.

SMILES	KB-V1 MDR tox	DRD3 agonist	MCF10A rereplic	KB-3-1 cytotox	SW480 rerep	D3 antag
CN(C)C(=O)O/N=C(\N)COc1ccc(C(C)(C)C)cc1	?	.	?	.	12µM	.
COc1cc(C2c3cc(O)c(OC)cc3CC3C(=O)OCC32)ccc1O (configuration not stated)	.	.	.	.	.	.
c1ccc(CNC2CCCCCCC2)cc1 (tested in a mixture with another compound)	23µM	.	.	.	.	.
CCC(=O)N1N=C(c2c(O)n(C)c(=O)n(C)c2=O)CC1c1ccccc1 (configuration not stated)	?	.	.	21µM	?	.
COc1ccc(Cn2c(N)c(C(=O)NCc3ccco3)c3nc4ccccc4nc32)cc1OC	21µM	.	?	?	0.52µM	.
Cn1cc(C2=C(c3cn(C4CCN(Cc5ccccn5)CC4)c4ccccc34)C(=O)NC2=O)c2ccccc21	/	.	/	/	/	/
COC(=O)C1=C(c2cc3ccccc3s2)C[C@@H]2CC[C@H]1N2C(=O)NC1CCCCC1	?	.	21µM	?	?	.
COC(=O)C1=C(c2cc3ccccc3s2)C[C@@H]2CC[C@H]1N2C(=O)NCc1ccccc1	.	.	.	.	.	.
COc1cc(C[C@@H](C)N)c(OC)cc1Br	/	.	/	/	/	/
CC(Cc1ccccc1Sc1ccccc1)N(C)C (configuration not stated)	.	.	.	.	?	-64
CN[C@@H](C)[C@H](O)c1ccccc1	?	.	/	?	/	/
CCCC(=O)NC1=C(N2CC2)C(=O)C(NC(=O)CCC)=C(N2CC2)C1=O	.	.	?	.	2.3µM	?
C[C@]12CC[C@H](O)C[C@H]1CC[C@@H]1[C@@H]2CC[C@]2(C)[C@@H](c3ccc(=O)oc3)C[C@H]3O[C@]132	/	.	/	/	/	/
CCN(CC)c1ccc(CNCCc2ccccc2F)cc1	21µM	.	?	?	.	.
CCOC(=O)C(O)(c1ccc(N(C)C(=O)COc2ccccc2)cc1)C(F)(F)F (configuration not stated)	.	.	.	.	.	.
O=C(Nc1ccon1)c1cccn(Cc2cccc([N+](=O)[O-])c2)c1=O	.	.	/	.	/	/
CCCCCn1c(=O)c(C(=O)Nc2ccccc2S(N)(=O)=O)c(O)c2ccccc21	?	.	4.1µM	10µM	3.7µM	.
CCCCCCCCCC(=O)O[C@H]1CC[C@H]2[C@@H]3CCC4=CC(=O)CC[C@]4(C)[C@H]3CC[C@]12C	/	.	?	/	.	/
O=C(CSc1nnc(NC(=O)c2cc(Br)ccc2Cl)s1)NCC1CCCO1 (configuration not stated)	.	.	.	.	?	.
COc1ccc(CCNCc2cc(OC)cc(OC)c2)cc1	?	.	/	.	/	.
COc1ccc(CCNC(C)CCc2ccc(OC)cc2)cc1 (configuration not stated)	?	.	.	.	?	-52
CC12CC[C@H]3[C@@H](CCC4(O)C[C@H](O)CCC34/C=N/NC(=O)Cc3ccccc3)C1(O)CCC2C1=CC(=O)OC1 (some centres not stated)	.	.	.	.	.	.
Fc1ccccc1-c1n[nH]c(=S)n1Cc1ccccc1	.	.	.	.	?	.
C[N+]1=C(/C=C/Nc2ccccc2)C(C)(C)c2ccccc21	21µM	.	.	?	.	.
Cc1ccc(-n2nc(C)cc2NC(=O)COc2cc(C)cc3oc(=O)c4c(c23)CCC4)cc1	2.1µM	.	.	.	.	.
SMILES	KB-V1 MDR tox	DRD3 agonist	MCF10A rereplic	KB-3-1 cytotox	SW480 rerep	D3 antag
COc1ccc(CN2CCN(Cc3ccccc3F)CC2)cc1	.	.	.	.	.	-73
CN1CCN(Cc2ccccc2Sc2ccccc2)CC1	21µM	.	?	.	?	-51
CO[C@H]1[C@@H](O)CC(OC2[C@@H](O)CC(OC3[C@@H](O)C[C@H](OC4CC[C@@]5(C)C(CCC6C5CC(O)[C@]5(C)[C@H](C7=CC(=O)OC7)CCC65O)C4)O[C@@H]3C)O[C@@H]2C)O[C@@H]1C (some centres not stated)	/	/	.	/	.	/
Clc1ccc([C@@H](OCCN2CCCCC2)c2ccccc2)cc1	/	/	.	/	.	/
CCCCCCn1c(=O)c(C(=O)Nc2cccc(C)n2)c(O)c2ccccc21	?	.	.	.	.	.
CCS(=O)(=O)N1CCCC(C(=O)N2CCC3(CC2)OCCO3)C1 (configuration not stated)	.	.	.	.	.	.
CCN1/C(=C/C=C/C2=[N+](CC)c3ccccc3C2(C)C)C(C)(C)c2ccccc21	8.2µM	.	/	0.0065µM	/	-72
Cc1cc(C(=O)O)oc(=O)c1	.	.	.	.	.	.
COc1cc(C2c3cc4c(cc3CC3COC(=O)C32)OCO4)cc(OC)c1OC (configuration not stated)	0.58µM	.	6.5µM	0.92µM	?	.
COC(=O)c1ccccc1C(=O)OC	/	.	/	/	/	/

Screening results deposited in PubChem BioAssay by National Center for Advancing Translational Sciences (NCATS).
